HEK293 viab = GF-AFC viability counterscreen for inhibitors of alpha-synuclein gene (SNCA) expression. hit rate 0.12% among 150,000. Potency, µM (top dose mostly 57.1 µM), hits mostly cytotoxic. HEK-293-SNCA-luc viability, GF-AFC fluorescence, 24 h. AID 1671193, 2021; note: nearly all actives have a fitted effect of over 30% in size
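HEK-293-SNCA-luc cells (1500/well) plated 24 h, then exposed 24 h to a dilution series; GF-AFC added 30 min at 37C, fluorescence 405/540 nm; normalised to medium-only and DMSO wells, Hill fit.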
IP6K1 inh = Primary qHTS assay for small molecule inhibitors of Inositol hexaphosphate kinase 1 (IP6K1); IP6K1 kinase, ADP-Glo luminescence, 2 h; active compounds read low; hit rate 0.81% among 140,000; activity change, % (series mostly up to about 58 µM); Inositol hexakisphosphate kinase 1 (Homo sapiens), Q92551; in the data active = activity change below about -25%
Target sequence (Q92551 whole entry, looked up): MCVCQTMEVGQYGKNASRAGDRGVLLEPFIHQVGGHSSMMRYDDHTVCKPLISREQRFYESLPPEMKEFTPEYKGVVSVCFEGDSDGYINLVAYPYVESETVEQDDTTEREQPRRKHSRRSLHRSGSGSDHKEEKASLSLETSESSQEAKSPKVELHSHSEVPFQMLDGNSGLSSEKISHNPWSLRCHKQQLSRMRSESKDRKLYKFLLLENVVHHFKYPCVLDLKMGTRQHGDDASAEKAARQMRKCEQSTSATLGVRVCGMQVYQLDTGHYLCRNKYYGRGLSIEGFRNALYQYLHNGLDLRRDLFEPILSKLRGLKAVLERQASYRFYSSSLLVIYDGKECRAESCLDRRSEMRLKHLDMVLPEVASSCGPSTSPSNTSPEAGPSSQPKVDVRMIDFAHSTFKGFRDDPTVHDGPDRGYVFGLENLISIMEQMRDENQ
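ADP-Glo luminescence measures ADP made by human IP6K1 during a 2 h RT reaction with ATP/IP6 (mix at 1.3 mM/130 uM); top library doses 57.5 and 19.1 uM final.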
SNCA expr inh = Primary qHTS assay for inhibitors of alpha-synuclein gene (SNCA) expression; HEK-293 SNCA-luciferase knock-in, luminescence, 24 h; Potency, µM (titrated, usually from 57.2 µM), usual class: inhibitors; hit rate 0.17% among 140,000; AID 1671194, 2021; note: nearly all actives have a fitted effect of over 45% in size
KDM5B inh = Primary screen for KDM5B Histone Demethylases FDH-coupled qHTS; Lysine-specific demethylase 5B (Homo sapiens), Q9UGL1; KDM5B demethylase, FDH-coupled NADH fluorescence (FDH is formaldehyde dehydrogenase); Potency, µM (highest dose often 57.7 µM), actives largely listed as inhibitors; hit rate 2.6% among 220,000; AID 1347165, 2019; note: nearly all actives have a fitted effect of over 70% in size
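qHTS format, multiple compound concentrations. Buffer 50 mM HEPES pH 7.5/0.01% Tween-20; 200 nM KDM5BΔAP final; 10 min compound preincubation; substrate-mix levels 12.5 µM peptide, 25 µM α-KG, 0.25 mM NAD⁺; 30 min RT; ΔRFU.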
Large screens that a line does not name were inactive; ! = a repeat was not active. Sampled rows, rich in hits. Any-hit rate of the full collection: about 2.8%. Unless noted, calls come from the whole dose curve; as a rule, active = well fitted curve in the direction sought with a large enough effect; inconclusive = small, poorly fitted or top-dose-only effect, or another doubt; inactive = no such curve, though single readings can be large; an effect the other way counts as inactive or inconclusive.

CC(C)N1CCC(CNC(=O)CCc2c[nH]c3ccccc23)C1 (centres undefined)	none (no result: HEK293 viab, IP6K1 inh, SNCA expr inh)
O=C(Cc1cccc(F)c1)NCc1nnc2ccc(-c3ccc(Cl)cc3)nn12	KDM5B inh 25.1µM
C=CCOc1cc(C)c2c(c1C)[C@H](O)C([C@H](C)C(=O)N(C)Cc1ccccc1)CC2 (some centres undefined)	KDM5B inh 35µM
COc1cccc(OC)c1C(=O)N1CC(=O)N(CCOc2ccccc2)CC(O)C1 (centres undefined)	none (no result: HEK293 viab, SNCA expr inh, KDM5B inh)
COCCn1cnc2ccc(N3CCCC3)nc2c1=O	KDM5B inh 31.6µM
CC(C)CC(=O)NCCCN1CCCC1	none (no result: HEK293 viab, IP6K1 inh, SNCA expr inh)
COc1ccc(-c2cc(C(=O)Nc3cccc(C(F)(F)F)c3)c3cnn(C)c3n2)cc1	none (no result: HEK293 viab, SNCA expr inh, KDM5B inh)
O=C(O)CCC(=O)N[C@H]1CCN2C(=O)c3cc(-c4cccs4)ccc3NC(=O)[C@H]12	KDM5B inh 35µM
N#Cc1cn(C2CC2)c(=O)n(Cc2coc(-c3ccc(Cl)cc3)n2)c1=O	none (no result: HEK293 viab, IP6K1 inh, SNCA expr inh)
O=C(NCc1ccccn1)c1ccc(-c2ccc(N3CCCCC3)nc2)cc1	KDM5B inh 16µM
CNC(=O)c1cc(C2CC2)nc2onc(C3CCN([S+](=O)([O-])c4cccc(C(F)(F)F)c4)C3)c12 (centres undefined)	none (no result: HEK293 viab, SNCA expr inh, KDM5B inh)
c1cnc2[nH]cc(-c3nc4ccncc4[nH]3)c2c1	KDM5B inh 35µM!
Cc1nn2c(N3CCC(O)C3)cc(-c3ccccc3)nc2c1C (centres undefined)	KDM5B inh 28.2µM
O=C(NCc1cccnc1)c1nc(-c2cccc(C(F)(F)F)c2)c2cnccn12	KDM5B inh 28.2µM
Cc1cncc(NC(=O)CC2COc3ccc(C(=O)N(C)C)cc3N2C)c1 (centres undefined)	none
CCCOc1cc(OCCC)c2c(=O)cc(-c3ccccc3)oc2c1	none (no result: HEK293 viab, IP6K1 inh, SNCA expr inh)
COC(=O)[C@@H]1Cc2c([nH]c3ccccc23)[C@H]2C[C@@H](NCCO)C[C@@H](c3ccc(F)cc3)N21	KDM5B inh inconclusive
COc1ccc(-c2nc(-c3c(C)noc3C)cc3c2cc(C)n3CCN(C)C)cn1	KDM5B inh 40µM
CCC(C(=O)NCCn1ccn2nc(-c3ccc(OC)cc3)cc2c1=O)c1ccccc1 (centres undefined)	KDM5B inh 20µM
Cc1noc(C)c1-c1cc2c(c(-c3cnn(C)c3)c1)C(=O)N(C)C2	KDM5B inh 39.8µM
COc1ccc(-c2cc3nc4c(c(=O)n3[nH]2)CN(C(=O)c2ccc(Cc3c(C)noc3C)o2)CC4)cc1	SNCA expr inh inconclusive, KDM5B inh 28.2µM
CCCNc1cc(N2CCC(CCC(=O)NCc3ccccc3)CC2)ncn1	SNCA expr inh 2.5µM
Cc1cc(C[C@@H]2COC[C@@H]2NC(=O)c2cc(-c3ccccc3O)n[nH]2)on1	none
COc1ccc2[nH]c(=O)c(CN3CCOC(CN)C3)cc2c1 (centres undefined)	KDM5B inh 25.1µM
FC(F)(F)c1cccc(C2=NOC3(CCN(Cc4ccsc4)C3)C2)c1 (centres undefined)	KDM5B inh inconclusive
Cc1ccc([S+](=O)([O-])N2CCC(c3nn(-c4ccccn4)c(=O)[nH]3)CC2)cc1	none (no result: KDM5B inh)
CC(C)CCNC(=O)c1ccc(-c2ccc(N3CCSCC3)nc2)cc1	KDM5B inh 22µM
Cc1nn2c(c1-c1ccccc1OCc1ccccc1)N(Cc1ccccc1O)CCC2	SNCA expr inh inconclusive, KDM5B inh inconclusive
O=C(Cc1cccc(Cl)c1)N1CCCC(C(=O)N2CCC(c3ccccc3)CC2)C1 (centres undefined)	none (no result: KDM5B inh)
Cc1cc2cc(-c3c(C)noc3C)nc(-c3ccccc3)c2o1	KDM5B inh inconclusive
O=C(Nc1cccnc1)[C@@H]1C[C@@H](c2ccc(F)cc2)N(CCOc2ccccc2)C1	HEK293 viab inconclusive
CCc1c(C)cc(C(=O)N[C@H]2CCOC[C@H]2C2CCOCC2)c(=O)n1C	KDM5B inh 25.1µM
CNC(=O)c1cc(-c2cnn(C)c2)cc2c1OCCN2Cc1cccnc1	KDM5B inh 40µM
Cc1cccc2nnc(N3CCN(C(=O)CCc4ccccc4)CC3)n12	KDM5B inh 25.1µM
O=C(O)Cn1ccc2cc(OCC3CCN(C(=O)Cc4ccccc4)CC3)cnc21	KDM5B inh 39.8µM
CCCNC(=O)CN1CCN(c2ncc(NC(=O)c3ccc(Cl)cc3)cc2C(=O)O)CC1	KDM5B inh inconclusive
Cc1noc(-c2ccn3c(CNC(=O)c4ccoc4)nnc3c2)n1	KDM5B inh 25µM
